Shown are actives, neighbours in structure and some others; about 2.3% of the full set was active somewhere.
Nrf2 block: Nrf2 qHTS screen for inhibitors; A549 ARE-Fluc reporter, luciferase luminescence, 18-24 h; Potency, µM (titrated, usually from 46 µM), most hits filed as inhibitors; 360,000 compounds, 2.1% hits; AID 504444, 2011; also: nearly all actives have a fitted effect of over 60% in size
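Two sequential reads on A549 ARE_Fluc cells exposed to compound for 18-24 h: a CellTiter-Fluor fluorescence read for viability, then a luciferase luminescence read for Nrf2/ARE activity.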
Nrf2 ARE act: qHTS of Nrf2 Activators; AREc32 ARE-luciferase reporter (MCF7-derived line), luminescence, 24 h; Potency, µM (titrated, usually from 46.1 µM), usual class: activators; 410,000 compounds, 0.31% hits; AID 624171, 2012; also: nearly all actives have a fitted effect of over 65% in size
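Steps: seed AREc32_Fluc cells (1000/well, 5% FBS OPTI-MEM); incubate overnight at 37 deg C; add 23 nL compound; incubate 24 hr; add Steady-Glo; hold 30 min RT; read luminescence.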
A549 tox: Nrf2 qHTS screen for inhibitors: counterscreen for cytotoxicity; A549 ARE-Fluc cells, CellTiter-Fluor viability, 18-24 h; Potency, µM (doses to about 46 µM), actives largely listed as inhibitors; 390,000 compounds, 0.16% hits; AID 504648, 2011
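Cytotoxicity counterscreen: CellTiter-Fluor fluorescence was measured in A549 ARE_Fluc cells after 18-24 h of compound exposure in a concentration series. The subsequent BugLite luminescent read reports ARE-luciferase activity.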
IL2 activator: qHTS of IL-2 Activators | activation, % (series mostly up to about 46 µM) | IL-2 activation reporter assay, cell-based qHTS; stimulated with anti-CD3/CD4/CD28 beads; in transgenic mouse T cells | 360,000 compounds, 0.065% hits; in the data active = activation above about 50%; inconclusive = mostly about 30% to 49%
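Readout is EGFP and DsRed signal by fluorescent plate cytometry after 18 h at 37 degrees C. Transgenic mouse T cells (750/well) received compound for 60 min before bead stimulation (anti-CD3, anti-CD4, anti-CD28); memory T cells served as non-tolerant control.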
Hits are given with their value; . = inactive; ? = inconclusive; / = not tested or not shown. Unless noted, calls follow the shape of the dose curve; as a rule, active = well fitted curve in the direction sought with a large enough effect; inconclusive = small, poorly fitted or top-dose-only effect, or another doubt; inactive = no such curve, though single readings can be large; an effect the other way counts as inactive or inconclusive.

SMILES	Nrf2 block	Nrf2 ARE act	A549 tox	IL2 activator
CCOC(=O)N1C/C(=C\c2ccccc2)C(=O)/C(=C/c2ccccc2)C1	.	11µM	.	.
O=S(=O)(Nc1nc2ccccc2nc1Nc1cccc(S(=O)(=O)N2CCCCC2)c1)c1ccccc1	11.6µM	.	?	.
O=C(C1=C[C@H](c2ccc3c(c2)OCO3)C[C@H](OCc2ccc(CO)cc2)O1)N1CCN(Cc2ccc3c(c2)OCO3)CC1	21µM	.	.	.
O=C(NC1CCN(Cc2ccccc2)CC1)c1cccc(S(=O)(=O)Nc2ccc(SC(F)F)cc2)c1	16.4µM	.	?	.
Cn1nc(CC(=O)NC2CCCCCC2)c2ccccc2c1=O	18µM	.	.	.
CCOc1ccc(S(=O)(=O)NCc2ccco2)c2ccccc12	.	13µM	.	.
Cc1ccc(O)c(NC(=O)CSc2n[nH]c(C)c2[N+](=O)[O-])c1	.	11µM	.	.
Cc1ccc(S(=O)(=O)Cc2ccc(C(=O)N3CCN(c4cccc(Cl)c4)CC3)o2)cc1	?	.	.	/
Cc1ccc(NC(=O)c2cc(S(=O)(=O)NC3CCCCCC3)ccc2F)cc1F	/	.	.	/
O=C(Nc1nc(-c2ccccc2)c(-c2ccccc2)s1)c1ccc(S(=O)(=O)N2CCCCC2)cc1	.	.	.	.
O=S(=O)(Nc1ccc(-c2csc(-c3ccccc3)n2)cc1)c1ccc(F)cc1	.	.	.	.
C/C(=N\NC(=O)CSc1nc2ccccc2s1)c1ccco1	.	7.1µM	.	.
COc1ccccc1-c1nnc(NC(=O)c2ccc(S(=O)(=O)N(C)Cc3ccccc3)cc2)o1	5.8µM	.	.	.
O=C(/C=C/c1ccc(F)cc1)NC(=S)NC1CCCCC1	11.6µM	.	.	.
Nc1ccc(C(=O)N2CCN(S(=O)(=O)c3ccc4c(c3)OCCCO4)CC2)cc1[N+](=O)[O-]	25.9µM	.	?	.
CCc1ccc(NC(=O)c2ccc(CN3C(=O)C(C)=C(c4ccc(C)cc4)S3(=O)=O)cc2)cc1	?	.	?	/
O=C(COc1ccccc1Cl)Nc1ccc(CN2CCOCC2)cc1	23.1µM	.	.	.
O=C(Nc1cccc([N+](=O)[O-])c1)c1cnccn1	.	?	.	.
CC(C)OCCCNC1=C(Cl)C(=O)c2ccccc2C1=O	?	.	.	.
Cc1ccc(NS(=O)(=O)c2ccc(NC(=O)CN(c3cc([N+](=O)[O-])ccc3C)S(C)(=O)=O)cc2)c(C)c1	9.2µM	.	?	.
COC(=O)c1c(NC(=O)/C=C/c2ccc(OC)c(OC)c2)sc2c1CCC2	.	.	.	/
O=C(/C=C/c1cccc(F)c1)Nc1nccs1	?	10µM	.	.
N#C/C(=N\Nc1ccc(Cl)cc1)C(=O)c1ccsc1	16µM	.	?	.
O=C1c2ccccc2C(=O)c2c(NCCCN(CCO)CCO)cccc21	?	.	?	.
O=C(COc1ccc(C(=O)c2ccccc2)cc1)Nc1cccnc1	23µM	.	?	.
SMILES	Nrf2 block	Nrf2 ARE act	A549 tox	IL2 activator
Cc1ccc2c(CC(=O)Nc3ccc(S(=O)(=O)N4CCCCC4)cc3)coc2c1C	?	.	.	/
O=C(Nc1nc(-c2cccs2)cs1)c1cccc(S(=O)(=O)N2CCCCCC2)c1	?	.	.	.
COc1ccc(CNC(=O)CSc2ccc(Br)cc2)cc1OC	23.1µM	.	.	.
O=C(CN1CCCN(Cc2ccccc2Cl)S1(=O)=O)NCc1ccccc1	.	.	.	/
CCOC(=O)Cc1ccc(NC(=O)N(Cc2ccc(OC)cc2)C2CCN(C(C)=O)CC2)cc1	.	.	.	/
COc1c(C)cccc1C(=O)Nc1cccc2ccc(C)nc12	.	.	.	/
CC(/C=N/NC(=O)CSc1nc2ccccc2n1C)=C\c1ccco1	.	13µM	.	.
O=C(CSc1nc(-c2cccs2)nc2cc(=O)[nH]n12)Nc1cccc(C(F)(F)F)c1	?	?	.	/
Nc1nc(SCc2ccccc2Cl)nc2nc3c(cc12)CCCC3	.	.	.	.
CCN(CC)CCNC(=O)c1ccc2c(=O)n3nc(Nc4ccccc4OC)sc3nc2c1	?	.	14.6µM	/
CC(=O)N1CCCc2cc(S(=O)(=O)Nc3ccc(C)c(C)c3)ccc21	?	/	.	/

Screens (PubChem)
